Laboratory results published in paper PMC7862700, “An all-to-all approach to the identification of sequence-specific readers for epigenetic DNA modifications on cytosine”.

Experiments:
Assay in all cases: DAPPL (digital affinity profiling via proximity ligation, sequencing); 10 mM Tris-HCl pH 7.5, 50 mM NaCl, 1 mM DTT, 4% glycerol, room temperature, 30 min; GST-TFs on glutathione beads, 16-mer random dsDNA library, 0.1% formaldehyde crosslink after washing; high values mean tight binding
ETV5 = ETV5 (Homo sapiens, UniProt P41161 1-510); conditions: protein: recombinant; tags: N-terminal GST; dsDNA, one strand shown
In short: (§1)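 Binding signal is each hexamer's read frequency for a factor divided by its frequency in the tag-only sample. The factors were GST-fused human transcription factors from yeast, captured on glutathione beads, DNA-barcoded and pooled with that sample. Pools were incubated with 200 nmole of a random double-stranded 16-mer DNA library in Tris/NaCl/DTT/glycerol buffer at room temperature for 30 min, then washed, crosslinked with 0.1% formaldehyde, proximity-ligated with BsaI/T4 ligase (1 h, 37 °C), PCR-amplified and sequenced on an Illumina NextSeq500.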

HSF1 = HSF1 (Homo sapiens, UniProt Q00613 1-529); conditions: protein: recombinant; tags: N-terminal GST; chain copies: 3; dsDNA, one strand shown
In short: as §1

SPIC = target: T1, SPIC (Homo sapiens, UniProt Q8N5J4 1-248); conditions: protein: recombinant; tags: N-terminal GST; dsDNA, one strand shown
T1 sequence: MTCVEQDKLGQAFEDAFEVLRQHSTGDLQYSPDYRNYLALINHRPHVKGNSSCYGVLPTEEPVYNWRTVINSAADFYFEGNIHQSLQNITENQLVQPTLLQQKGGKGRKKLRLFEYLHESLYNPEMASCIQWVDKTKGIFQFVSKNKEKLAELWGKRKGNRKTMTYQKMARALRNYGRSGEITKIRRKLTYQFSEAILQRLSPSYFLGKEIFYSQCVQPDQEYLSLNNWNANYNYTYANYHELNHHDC
In short: as §1

ELK4 = target: T2, ELK4 (Homo sapiens, UniProt P28324-2 1-405); conditions: protein: recombinant; tags: N-terminal GST; dsDNA, one strand shown
T2 sequence: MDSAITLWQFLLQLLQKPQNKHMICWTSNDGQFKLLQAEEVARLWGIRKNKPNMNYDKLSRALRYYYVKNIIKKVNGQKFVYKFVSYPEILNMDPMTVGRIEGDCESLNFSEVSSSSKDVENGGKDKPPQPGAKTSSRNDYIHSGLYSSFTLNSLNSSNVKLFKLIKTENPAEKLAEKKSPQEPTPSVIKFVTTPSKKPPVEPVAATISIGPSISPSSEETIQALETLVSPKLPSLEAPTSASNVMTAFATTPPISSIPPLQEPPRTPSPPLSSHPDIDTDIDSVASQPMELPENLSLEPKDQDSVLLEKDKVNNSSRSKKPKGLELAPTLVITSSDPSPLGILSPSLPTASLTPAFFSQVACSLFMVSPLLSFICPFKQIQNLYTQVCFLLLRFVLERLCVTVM
In short: as §1

ETV2 = target: T3, ETV2 (Homo sapiens, UniProt O00321 1-342); conditions: protein: recombinant; tags: N-terminal GST; dsDNA, one strand shown
T3 sequence: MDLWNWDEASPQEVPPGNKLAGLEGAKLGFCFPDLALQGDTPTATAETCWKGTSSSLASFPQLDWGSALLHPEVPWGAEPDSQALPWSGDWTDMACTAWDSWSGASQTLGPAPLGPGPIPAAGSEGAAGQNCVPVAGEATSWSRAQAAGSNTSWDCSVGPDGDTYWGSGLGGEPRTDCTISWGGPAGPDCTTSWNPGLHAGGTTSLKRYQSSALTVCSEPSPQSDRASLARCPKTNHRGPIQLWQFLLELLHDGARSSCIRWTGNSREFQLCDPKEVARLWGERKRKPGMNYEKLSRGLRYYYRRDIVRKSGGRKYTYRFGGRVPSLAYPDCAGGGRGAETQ
In short: as §1

CRX = CRX (Homo sapiens, UniProt O43186 1-299); conditions: protein: recombinant; tags: N-terminal GST; dsDNA, one strand shown
In short: as §1

ETV1 = ETV1 (Homo sapiens, UniProt P50549 1-477); conditions: protein: recombinant; tags: N-terminal GST; dsDNA, one strand shown
In short: as §1

ERF = target: T4, ERF (Homo sapiens, UniProt P50548 1-548); conditions: protein: recombinant; tags: N-terminal GST; dsDNA, one strand shown
T4 sequence: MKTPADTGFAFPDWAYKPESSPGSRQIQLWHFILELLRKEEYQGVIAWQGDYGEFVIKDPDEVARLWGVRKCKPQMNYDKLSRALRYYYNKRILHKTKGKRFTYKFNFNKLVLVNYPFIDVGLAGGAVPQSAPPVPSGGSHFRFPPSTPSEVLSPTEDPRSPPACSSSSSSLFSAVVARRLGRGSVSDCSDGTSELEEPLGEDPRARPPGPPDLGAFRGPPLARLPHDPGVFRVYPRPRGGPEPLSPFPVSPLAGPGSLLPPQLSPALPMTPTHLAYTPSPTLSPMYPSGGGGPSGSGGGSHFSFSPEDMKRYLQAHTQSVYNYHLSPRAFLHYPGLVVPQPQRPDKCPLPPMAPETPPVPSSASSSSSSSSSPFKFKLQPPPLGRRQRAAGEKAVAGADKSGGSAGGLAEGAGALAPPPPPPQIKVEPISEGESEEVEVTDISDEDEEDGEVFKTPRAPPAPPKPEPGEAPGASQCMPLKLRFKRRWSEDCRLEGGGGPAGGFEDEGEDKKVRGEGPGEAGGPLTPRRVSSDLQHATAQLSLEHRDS
In short: as §1

ETS2 = target: T5, ETS2 (Homo sapiens, UniProt P15036 1-469); conditions: protein: recombinant; tags: N-terminal GST; dsDNA, one strand shown
T5 sequence: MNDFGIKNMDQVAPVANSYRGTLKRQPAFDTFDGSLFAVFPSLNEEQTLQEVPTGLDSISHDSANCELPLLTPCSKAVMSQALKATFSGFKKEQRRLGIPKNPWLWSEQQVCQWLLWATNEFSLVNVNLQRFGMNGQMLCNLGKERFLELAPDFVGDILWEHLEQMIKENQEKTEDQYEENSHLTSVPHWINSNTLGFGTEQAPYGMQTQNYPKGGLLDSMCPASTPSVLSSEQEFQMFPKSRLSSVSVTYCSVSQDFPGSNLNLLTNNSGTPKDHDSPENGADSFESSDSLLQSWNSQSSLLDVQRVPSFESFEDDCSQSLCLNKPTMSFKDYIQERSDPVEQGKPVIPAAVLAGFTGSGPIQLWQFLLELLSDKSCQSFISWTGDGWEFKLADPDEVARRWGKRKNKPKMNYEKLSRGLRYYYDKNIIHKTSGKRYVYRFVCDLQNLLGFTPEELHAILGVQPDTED
In short: as §1

SPDEF = target: T6, SPDEF (Homo sapiens, UniProt O95238 1-335); conditions: protein: recombinant; tags: N-terminal GST; dsDNA, one strand shown
T6 sequence: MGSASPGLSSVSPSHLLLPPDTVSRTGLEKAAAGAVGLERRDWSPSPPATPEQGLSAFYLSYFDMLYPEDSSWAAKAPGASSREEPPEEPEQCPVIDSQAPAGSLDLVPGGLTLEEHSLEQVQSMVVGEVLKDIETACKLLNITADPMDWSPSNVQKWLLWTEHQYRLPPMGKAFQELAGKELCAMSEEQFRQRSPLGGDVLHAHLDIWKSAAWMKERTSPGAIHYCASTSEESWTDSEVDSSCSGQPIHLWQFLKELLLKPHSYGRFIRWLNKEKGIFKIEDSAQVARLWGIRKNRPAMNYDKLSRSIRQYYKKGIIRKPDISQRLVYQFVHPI
In short: as §1

ETV7 = target: T7, ETV7 (Homo sapiens, UniProt Q9Y603 1-341); conditions: protein: recombinant; tags: N-terminal GST; dsDNA, one strand shown
T7 sequence: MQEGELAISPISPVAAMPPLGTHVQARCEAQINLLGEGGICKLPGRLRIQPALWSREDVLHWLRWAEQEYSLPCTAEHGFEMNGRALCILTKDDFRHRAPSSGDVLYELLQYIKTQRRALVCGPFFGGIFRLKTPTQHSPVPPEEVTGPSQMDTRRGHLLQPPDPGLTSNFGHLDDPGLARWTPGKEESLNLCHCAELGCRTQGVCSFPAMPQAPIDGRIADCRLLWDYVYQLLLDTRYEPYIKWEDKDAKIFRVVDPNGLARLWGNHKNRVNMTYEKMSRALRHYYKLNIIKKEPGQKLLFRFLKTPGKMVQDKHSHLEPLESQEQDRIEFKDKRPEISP
In short: as §1

ELF5 = target: T8, ELF5 (Homo sapiens, UniProt Q9UKW6-2 1-255); conditions: protein: recombinant; tags: N-terminal GST; dsDNA, one strand shown
T8 sequence: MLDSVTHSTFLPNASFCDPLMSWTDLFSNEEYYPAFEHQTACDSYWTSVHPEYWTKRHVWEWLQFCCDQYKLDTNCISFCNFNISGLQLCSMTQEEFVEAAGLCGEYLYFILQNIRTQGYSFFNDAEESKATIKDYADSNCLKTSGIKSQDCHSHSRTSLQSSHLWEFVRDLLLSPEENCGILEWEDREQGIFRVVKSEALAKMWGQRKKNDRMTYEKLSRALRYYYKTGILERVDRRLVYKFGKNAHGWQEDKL
In short: as §1

ETV3 = target: T9, ETV3 (Homo sapiens, UniProt P41162-2 1-143); conditions: protein: recombinant; tags: N-terminal GST; dsDNA, one strand shown
T9 sequence: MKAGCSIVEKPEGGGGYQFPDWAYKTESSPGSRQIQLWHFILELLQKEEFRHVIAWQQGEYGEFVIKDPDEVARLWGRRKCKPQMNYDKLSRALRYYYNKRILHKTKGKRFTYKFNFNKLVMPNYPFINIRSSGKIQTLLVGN
In short: as §1

ETV6 = ETV6 (Homo sapiens, UniProt P41212 1-452); conditions: protein: recombinant; tags: N-terminal GST; dsDNA, one strand shown
In short: as §1

ELF4 = ELF4 (Homo sapiens, UniProt Q99607 1-663); conditions: protein: recombinant; tags: N-terminal GST; dsDNA, one strand shown
In short: as §1

ELF3 = target: T10, ELF3 (Homo sapiens, UniProt P78545 1-371); conditions: protein: recombinant; tags: N-terminal GST; dsDNA, one strand shown
T10 sequence: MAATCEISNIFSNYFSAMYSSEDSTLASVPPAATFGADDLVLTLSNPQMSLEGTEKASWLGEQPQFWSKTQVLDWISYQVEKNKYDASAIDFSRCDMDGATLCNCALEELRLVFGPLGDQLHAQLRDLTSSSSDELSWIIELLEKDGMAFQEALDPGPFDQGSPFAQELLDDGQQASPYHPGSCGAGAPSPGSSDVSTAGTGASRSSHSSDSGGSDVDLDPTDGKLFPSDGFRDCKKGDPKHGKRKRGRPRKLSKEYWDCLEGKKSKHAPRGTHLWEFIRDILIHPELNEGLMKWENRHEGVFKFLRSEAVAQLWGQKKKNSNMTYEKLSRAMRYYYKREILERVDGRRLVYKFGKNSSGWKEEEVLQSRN
In short: as §1

ETV3L = target: T11, ETV3L (Homo sapiens, UniProt Q6ZN32 1-361); conditions: protein: recombinant; tags: N-terminal GST; dsDNA, one strand shown
T11 sequence: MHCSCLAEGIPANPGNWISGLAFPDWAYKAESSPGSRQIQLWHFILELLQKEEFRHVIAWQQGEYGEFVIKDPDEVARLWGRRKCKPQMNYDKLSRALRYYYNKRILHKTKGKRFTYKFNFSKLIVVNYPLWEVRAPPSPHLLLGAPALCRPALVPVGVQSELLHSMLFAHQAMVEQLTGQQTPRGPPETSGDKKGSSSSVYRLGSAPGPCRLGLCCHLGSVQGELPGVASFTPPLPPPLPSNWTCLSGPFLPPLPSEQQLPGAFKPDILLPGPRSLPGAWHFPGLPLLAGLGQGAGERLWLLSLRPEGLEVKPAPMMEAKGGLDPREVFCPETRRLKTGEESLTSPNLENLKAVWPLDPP
In short: as §1

Sequence of CRX (O43186 whole entry): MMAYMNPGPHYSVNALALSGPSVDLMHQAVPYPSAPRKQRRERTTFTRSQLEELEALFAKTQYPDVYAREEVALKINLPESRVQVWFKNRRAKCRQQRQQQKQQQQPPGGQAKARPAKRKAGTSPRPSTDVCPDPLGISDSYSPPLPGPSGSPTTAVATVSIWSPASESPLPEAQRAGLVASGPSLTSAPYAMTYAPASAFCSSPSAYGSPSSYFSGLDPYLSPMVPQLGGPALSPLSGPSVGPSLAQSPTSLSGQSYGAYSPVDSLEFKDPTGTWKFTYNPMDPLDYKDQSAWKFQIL
Sequence of HSF1 (Q00613 whole entry): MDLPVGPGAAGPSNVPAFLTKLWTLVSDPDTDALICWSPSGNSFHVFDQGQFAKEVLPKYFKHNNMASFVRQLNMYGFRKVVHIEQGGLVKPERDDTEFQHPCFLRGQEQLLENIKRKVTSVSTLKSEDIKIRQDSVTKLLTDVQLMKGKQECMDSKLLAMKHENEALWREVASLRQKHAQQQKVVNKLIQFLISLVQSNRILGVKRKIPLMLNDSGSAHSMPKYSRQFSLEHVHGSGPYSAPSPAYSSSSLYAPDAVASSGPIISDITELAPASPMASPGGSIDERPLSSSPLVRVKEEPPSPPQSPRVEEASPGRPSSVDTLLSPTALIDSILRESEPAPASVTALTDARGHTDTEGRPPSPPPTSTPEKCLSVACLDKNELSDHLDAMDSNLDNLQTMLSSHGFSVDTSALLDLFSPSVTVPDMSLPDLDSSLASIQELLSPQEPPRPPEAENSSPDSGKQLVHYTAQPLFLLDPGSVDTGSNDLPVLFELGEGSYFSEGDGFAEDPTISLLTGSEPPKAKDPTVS
Sequence of ETV5 (P41161 whole entry, the tested form may be a part): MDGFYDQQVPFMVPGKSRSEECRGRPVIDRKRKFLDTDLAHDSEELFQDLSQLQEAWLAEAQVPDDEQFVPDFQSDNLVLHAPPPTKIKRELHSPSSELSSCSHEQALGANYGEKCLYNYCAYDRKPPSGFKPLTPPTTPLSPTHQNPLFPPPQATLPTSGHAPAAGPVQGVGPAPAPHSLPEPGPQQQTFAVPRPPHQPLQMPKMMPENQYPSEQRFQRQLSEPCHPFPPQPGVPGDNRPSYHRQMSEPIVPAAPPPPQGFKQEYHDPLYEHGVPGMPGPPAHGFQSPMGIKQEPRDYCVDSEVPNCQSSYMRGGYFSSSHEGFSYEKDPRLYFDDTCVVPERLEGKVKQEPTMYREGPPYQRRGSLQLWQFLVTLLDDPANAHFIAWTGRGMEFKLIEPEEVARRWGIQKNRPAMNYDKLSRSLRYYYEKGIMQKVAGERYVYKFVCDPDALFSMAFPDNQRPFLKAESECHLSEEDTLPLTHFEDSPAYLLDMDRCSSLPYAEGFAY
Sequence of ETV6 (P41212 whole entry): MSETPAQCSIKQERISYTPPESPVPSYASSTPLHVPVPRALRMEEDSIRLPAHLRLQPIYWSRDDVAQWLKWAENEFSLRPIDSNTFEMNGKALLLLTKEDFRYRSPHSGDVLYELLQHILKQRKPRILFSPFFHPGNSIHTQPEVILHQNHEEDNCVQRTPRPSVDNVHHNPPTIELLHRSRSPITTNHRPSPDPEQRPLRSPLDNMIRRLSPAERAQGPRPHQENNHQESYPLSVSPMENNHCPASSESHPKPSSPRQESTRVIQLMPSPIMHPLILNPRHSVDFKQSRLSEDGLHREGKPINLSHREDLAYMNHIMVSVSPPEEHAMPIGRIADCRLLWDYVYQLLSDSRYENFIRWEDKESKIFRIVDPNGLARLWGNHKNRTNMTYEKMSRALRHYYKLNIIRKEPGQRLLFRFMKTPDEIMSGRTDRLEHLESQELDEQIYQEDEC
Sequence of ETV1 (P50549 whole entry): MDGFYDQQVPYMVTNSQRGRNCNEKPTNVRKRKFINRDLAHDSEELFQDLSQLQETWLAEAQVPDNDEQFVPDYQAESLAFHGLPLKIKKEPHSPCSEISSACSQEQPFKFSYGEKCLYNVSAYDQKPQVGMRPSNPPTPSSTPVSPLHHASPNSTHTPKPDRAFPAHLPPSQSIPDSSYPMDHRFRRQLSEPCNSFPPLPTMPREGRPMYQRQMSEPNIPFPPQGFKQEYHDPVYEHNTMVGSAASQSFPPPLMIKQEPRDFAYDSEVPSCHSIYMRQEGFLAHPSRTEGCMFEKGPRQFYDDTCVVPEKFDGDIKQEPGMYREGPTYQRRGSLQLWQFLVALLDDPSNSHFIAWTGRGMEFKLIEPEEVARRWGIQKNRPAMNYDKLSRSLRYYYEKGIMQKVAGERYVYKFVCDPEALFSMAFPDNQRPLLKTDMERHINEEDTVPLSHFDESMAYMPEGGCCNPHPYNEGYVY
Sequence of ELF4 (Q99607 whole entry): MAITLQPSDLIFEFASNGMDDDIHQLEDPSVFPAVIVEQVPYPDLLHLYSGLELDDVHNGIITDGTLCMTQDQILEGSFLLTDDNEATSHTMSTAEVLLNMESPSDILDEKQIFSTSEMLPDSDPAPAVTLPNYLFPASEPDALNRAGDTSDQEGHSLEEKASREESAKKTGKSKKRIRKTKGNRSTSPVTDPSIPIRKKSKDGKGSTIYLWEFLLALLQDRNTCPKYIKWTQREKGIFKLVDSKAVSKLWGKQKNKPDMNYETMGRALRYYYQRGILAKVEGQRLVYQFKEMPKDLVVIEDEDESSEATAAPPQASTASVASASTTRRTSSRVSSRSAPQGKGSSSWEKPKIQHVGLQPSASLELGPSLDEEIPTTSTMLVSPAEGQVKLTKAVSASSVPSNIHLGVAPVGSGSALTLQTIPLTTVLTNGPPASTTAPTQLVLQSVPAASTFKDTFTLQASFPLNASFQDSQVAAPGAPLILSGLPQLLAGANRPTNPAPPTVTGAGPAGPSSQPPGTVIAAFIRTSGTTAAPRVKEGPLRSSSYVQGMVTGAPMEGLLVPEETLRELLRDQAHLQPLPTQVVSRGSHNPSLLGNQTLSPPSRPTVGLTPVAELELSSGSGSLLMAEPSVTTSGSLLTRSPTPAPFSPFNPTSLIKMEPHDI

Sequence: GAATTA
- binding signal (ETV5): 1.01 fold enrichment (6-mer frequency, TF over GST control)
- binding signal (HSF1): 1.72 fold enrichment (6-mer frequency, TF over GST control)
- binding signal (SPIC): 1.12 fold enrichment (6-mer frequency, TF over GST control)
- binding signal (ELK4): 1.09 fold enrichment (6-mer frequency, TF over GST control)
- binding signal (ETV2): 1.02 fold enrichment (6-mer frequency, TF over GST control)
- binding signal (CRX): 2.39 fold enrichment (6-mer frequency, TF over GST control)
- binding signal (ETV1): 1.08 fold enrichment (6-mer frequency, TF over GST control)
- binding signal (ERF): 1.06 fold enrichment (6-mer frequency, TF over GST control)
- binding signal (ETS2): 1.05 fold enrichment (6-mer frequency, TF over GST control)
- binding signal (SPDEF): 1.01 fold enrichment (6-mer frequency, TF over GST control)
- binding signal (ETV7): 1.06 fold enrichment (6-mer frequency, TF over GST control)
- binding signal (ELF5): 1.03 fold enrichment (6-mer frequency, TF over GST control)
- binding signal (ETV3): 1.1 fold enrichment (6-mer frequency, TF over GST control)
- binding signal (ETV6): 1.08 fold enrichment (6-mer frequency, TF over GST control)

Sequence: CAAGAA
- binding signal (ETV5): 1.09 fold enrichment (6-mer frequency, TF over GST control)
- binding signal (HSF1): 1.51 fold enrichment (6-mer frequency, TF over GST control)
- binding signal (SPIC): 1.09 fold enrichment (6-mer frequency, TF over GST control)
- binding signal (ELF4): 1.06 fold enrichment (6-mer frequency, TF over GST control)
- binding signal (ELF3): 1.11 fold enrichment (6-mer frequency, TF over GST control)
- binding signal (CRX): 1.08 fold enrichment (6-mer frequency, TF over GST control)
- binding signal (ETV1): 1.05 fold enrichment (6-mer frequency, TF over GST control)
- binding signal (ERF): 1.12 fold enrichment (6-mer frequency, TF over GST control)
- binding signal (ETV3L): 1.09 fold enrichment (6-mer frequency, TF over GST control)
- binding signal (ETS2): 1.07 fold enrichment (6-mer frequency, TF over GST control)
- binding signal (SPDEF): 1.06 fold enrichment (6-mer frequency, TF over GST control)
- binding signal (ETV7): 1.14 fold enrichment (6-mer frequency, TF over GST control)
- binding signal (ELF5): 1.08 fold enrichment (6-mer frequency, TF over GST control)
- binding signal (ETV6): 1.04 fold enrichment (6-mer frequency, TF over GST control)
